The record followed here is PubChem BioAssay (EPA / NIEHS).

Values joined by “and” are separate entries in the source; they are usually repeats but may differ in a detail not shown here. Equal entries are not always repeated. Active and inactive are the calls of the source. The calls were made as follows: active = hit-call score of the fitted dose curve at least 0.9, where 1 is the maximum; inactive = score below 0.9.

Assay [1] can be described thus: BSK_hDFCGF_SRB: Viability Assessment in the BioMAP Diversity Plus: hDFCGF Assay (AID 2283061).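 Also: cells exposed to compound for 24 h before the read.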 To be noted: primary human foreskin fibroblasts. Summed up: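 Primary human foreskin fibroblasts; 24 h post-dose; fixed 10% TCA, stained 0.1% SRB, A560 read; total protein as overt cytotoxicity measure; curves fit bidirectionally vs DMSO control.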
Read-out in assay [2]: Monokine induced gamma interferon (MIG), CXCL9 (gene 4283)
Description: BSK_hDFCGF_MIG: BioMAP Diversity Plus: hDFCGF Assay for Monokine induced gamma interferon (MIG) Biomarker Activity (AID 2283063). To be noted: primary human foreskin fibroblasts; actives raise or lower the signal. In short, it runs like this:
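Fibroblasts (human foreskin, primary) dosed, 24 h, MIG by ELISA; fit bidirectional vs DMSO.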

Read-out in assay [3]: Matrix Metallopeptidase 1 (MMP1), MMP1 (gene 4312)
Description: BSK_hDFCGF_MMP1: BioMAP Diversity Plus: hDFCGF Assay for Matrix Metallopeptidase 1 (MMP1) Biomarker Activity (AID 2283064). Particulars: primary human foreskin fibroblasts; actives raise or lower the signal. Summed up: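 ELISA read-out of MMP1 from human foreskin fibroblasts (primary skin cells), 24 h post-dose. Gain or loss of signal was fitted bidirectionally versus DMSO negative control; cytotoxicity was checked by SRB in parallel cultures.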

Read-out in assay [4]: Plasminogen activator inhibitor-1 (PAI1), SERPINE1 (gene 5054)
Description: BSK_hDFCGF_PAI1: BioMAP Diversity Plus: hDFCGF Assay for Plasminogen activator inhibitor-1 (PAI1) Biomarker Activity (AID 2283066). Particulars: primary human foreskin fibroblasts; actives raise or lower the signal. In short, it runs like this: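 Human skin fibroblast cultures receive chemical for 24 h before PAI-1 is measured by ELISA; signal changes are fitted bidirectionally against DMSO-treated wells.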

Read-out in assay [5]: Interferon-gamma inducible Protein 10 (IP10), CXCL10 (gene 3627)
Briefly: BSK_KF3CT_IP10: BioMAP Diversity Plus: KF3CT Assay for Interferon-gamma inducible Protein 10 (IP10) Biomarker Activity (AID 2283068). Particulars: primary human keratinocytes with fibroblasts; actives raise or lower the signal. In short, it runs like this:
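ELISA read-out of IP-10 after 24 h chemical dosing of human skin primary co-culture (keratinocytes, foreskin fibroblasts). Gain or loss of signal relative to DMSO, bidirectional curve fit.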

Assay [6] can be described thus: BSK_KF3CT_SRB: Viability Assessment in the BioMAP Diversity Plus: KF3CT Assay (AID 2283069).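 Also: total protein by sulforhodamine B staining as a cytotoxicity measure.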 Particulars: primary human keratinocytes with fibroblasts. Summed up:
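SRB read-out at 560 nm (0.1% stain, TCA-fixed cells) gauges overt cytotoxicity in a human skin keratinocyte–fibroblast co-culture 24 h post-dosing. Signal change was fitted bidirectionally relative to DMSO control.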

Read-out in assay [7]: Interleukin-1 alpha (IL1a), IL1A (gene 3552)
Briefly: BSK_KF3CT_IL1a: BioMAP Diversity Plus: KF3CT Assay for Interleukin-1 alpha (IL1a) Biomarker Activity (AID 2283070). To be noted: primary human keratinocytes with fibroblasts; actives raise or lower the signal. In short, it runs like this: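 Primary skin co-culture (keratinocytes, foreskin fibroblasts), 24 h exposure; ELISA for IL-1a; bidirectional curve fit vs DMSO.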

Read-out in assay [8]: TIMP metallopeptidase inhibitor 2 (TIMP2), TIMP2 (gene 7077)
Briefly: BSK_KF3CT_TIMP2: BioMAP Diversity Plus: KF3CT Assay for TIMP metallopeptidase inhibitor 2 (TIMP2) Biomarker Activity (AID 2283071). Particulars: primary human keratinocytes with fibroblasts; actives raise or lower the signal. In short, it runs like this: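 Measurements come from ELISA detection of TIMP-2 at 24 hours in a dosed human keratinocyte and foreskin fibroblast co-culture. DMSO serves as negative control and baseline.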

Read-out in assay [9]: C-C motif chemokine 2 (Homo sapiens) (UniProt P13500)
Description: BSK_KF3CT_MCP1: BioMAP Diversity Plus: KF3CT Assay for Monocyte Chemoattractant Protein 1 (MCP1/CCL2) Biomarker Activity (AID 2283073). To be noted: primary human keratinocytes with fibroblasts; actives raise or lower the signal. Summed up:
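KF3CT skin co-culture (keratinocytes/foreskin fibroblasts), 24 h post-dose; MCP-1 by ELISA; gain/loss of signal fit bidirectionally vs DMSO baseline.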

Read-out in assay [10]: Matrix Metallopeptidase 9 (MMP9), MMP9 (gene 4318)
Description: BSK_KF3CT_MMP9: BioMAP Diversity Plus: KF3CT Assay for Matrix Metallopeptidase 9 (MMP9) Biomarker Activity (AID 2283074).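 As to AC50: MMP9 protein level quantified by ELISA in the co-culture.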 Particulars: primary human keratinocytes with fibroblasts; actives raise or lower the signal. Summed up:
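ELISA read-out of MMP-9 at 24 h post-dosing in a co-culture of human skin keratinocytes and foreskin fibroblasts. Gain or loss of signal was fitted in both directions against DMSO.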

Read-out in assay [11]: urokinase plasminogen activator (uPA), PLAU (gene 5328)
Description: BSK_KF3CT_uPA: BioMAP Diversity Plus: KF3CT Assay for urokinase plasminogen activator (uPA) Biomarker Activity (AID 2283075). Particulars: primary human keratinocytes with fibroblasts; actives raise or lower the signal. Summed up: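 Skin co-culture (keratinocytes + foreskin fibroblasts), human primary; 24 h post-dose; uPA by ELISA; gain/loss fit vs DMSO baseline.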

Assay [12] in a line: BSK_LPS_SRB: Viability Assessment in the BioMAP Diversity Plus: LPS Assay (AID 2283079).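 Also: total protein by sulforhodamine B absorbance as a cytotoxicity measure; measured one day after compound addition.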 Particulars: primary human HUVEC with PBMC. Summed up: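 HUVEC + PBMC co-culture, LPS-stimulated; compound 24 h. 10% TCA fix, 0.1% SRB stain, A560. Bidirectional fit vs DMSO.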
Read-out in assay [13]: Vascular cell adhesion molecule 1 (VCAM1), VCAM1 (gene 7412)
Description: BSK_LPS_VCAM1: BioMAP Diversity Plus: LPS Assay for Vascular cell adhesion molecule 1 (VCAM1) Biomarker Activity (AID 2283086). Particulars: primary human HUVEC with PBMC; actives raise or lower the signal. Summed up:
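Measured by ELISA: VCAM-1 in LPS-activated HUVEC/PBMC co-cultures 24 h after treatment. Values reflect bidirectional fitting with DMSO as baseline.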

Read-out in another assay: CD38, CD38 (gene 952)
Description: BSK_SAg_CD38: BioMAP Diversity Plus: SAg Assay for CD38 Biomarker Activity (AID 2283087). To be noted: primary human HUVEC with PBMC; actives raise or lower the signal. In short, it runs like this: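 Measures CD38 on a human endothelial/PBMC co-culture driven by SEB and TSST-1, 24 h after compound exposure, using ELISA with fluorescence detection; DMSO defines baseline for bidirectional curve fitting.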

Read-out in assay [14]: Monocyte Chemoattractant Protein-1 (MCP1), CCL2 (gene 6347)
Description: BSK_SAg_MCP1: BioMAP Diversity Plus: SAg Assay for Monocyte Chemoattractant Protein-1 (MCP1) Biomarker Activity (AID 2283090). To be noted: primary human HUVEC with PBMC; actives raise or lower the signal. Summed up: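 Values derive from bidirectional fitting of ELISA-measured MCP1 against DMSO controls. Readings were taken 24 h after dosing human vascular endothelial cells co-cultured with peripheral blood mononuclear cells under superantigen stimulation.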

Read-out in assay [15]: E-selectin (Homo sapiens) (UniProt P16581)
Briefly: BSK_SAg_Eselectin: BioMAP Diversity Plus: SAg Assay for Eselectin Biomarker Activity (AID 2283091). To be noted: primary human HUVEC with PBMC; actives raise or lower the signal. Summed up: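 E-selectin ELISA readout at 24 h post-dosing in human umbilical vein endothelial cell/PBMC co-culture; gain or loss of signal fitted relative to DMSO baseline.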

Read-out in assay [16]: Monokine induced gamma interferon (MIG), CXCL9 (gene 4283)
Description: BSK_SAg_MIG: BioMAP Diversity Plus: SAg Assay for Monokine induced gamma interferon (MIG) Biomarker Activity (AID 2283092). To be noted: primary human HUVEC with PBMC; actives raise or lower the signal. In short, it runs like this:
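Endothelial cells and PBMC were co-cultured, exposed to test chemicals, and sampled 24 h later. MIG was measured by ELISA, and responses were fitted in both directions relative to DMSO.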

Read-out in assay [17]: Interleukin-8 (IL8), CXCL8 (gene 3576)
Description: BSK_SAg_IL8: BioMAP Diversity Plus: SAg Assay for Interleukin-8 (IL8) Biomarker Activity (AID 2283094). To be noted: primary human HUVEC with PBMC; actives raise or lower the signal. In short, it runs like this:
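Primary human endothelial cells with PBMC, exposed 24 h; IL-8 determined by ELISA, analysed bidirectionally relative to DMSO.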

A short description of assay [18]: BSK_SAg_SRB: Viability Assessment in the BioMAP Diversity Plus: SAg Assay (AID 2283096).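 Also: cells read one day after compound addition; hits may be either gain or loss of signal compared with DMSO.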 To be noted: primary human HUVEC with PBMC. In short, it runs like this: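 Compounds were added to a human vascular co-culture of umbilical vein endothelium and PBMC. After 24 h, parallel cultures were fixed with 10% TCA, stained with 0.1% sulforhodamine B and read at 560 nm. Gain or loss of signal was fitted relative to DMSO.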

Read-out in assay [19]: Interferon-inducible T-cell alpha chemoattractant (ITAC), CXCL11 (gene 6373)
Description: BSK_hDFCGF_ITAC: BioMAP Diversity Plus: hDFCGF Assay for Interferon-inducible T-cell alpha chemoattractant (ITAC) Biomarker Activity (AID 2284251). Particulars: primary human foreskin fibroblasts. In short, it runs like this: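 Measured by ELISA, the chemokine level serves as the endpoint in human skin fibroblast primary cultures 24 h after compound addition. Increases relative to DMSO-treated wells define activity.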

E-selectin (Homo sapiens), sequence (P16581 whole entry, looked up): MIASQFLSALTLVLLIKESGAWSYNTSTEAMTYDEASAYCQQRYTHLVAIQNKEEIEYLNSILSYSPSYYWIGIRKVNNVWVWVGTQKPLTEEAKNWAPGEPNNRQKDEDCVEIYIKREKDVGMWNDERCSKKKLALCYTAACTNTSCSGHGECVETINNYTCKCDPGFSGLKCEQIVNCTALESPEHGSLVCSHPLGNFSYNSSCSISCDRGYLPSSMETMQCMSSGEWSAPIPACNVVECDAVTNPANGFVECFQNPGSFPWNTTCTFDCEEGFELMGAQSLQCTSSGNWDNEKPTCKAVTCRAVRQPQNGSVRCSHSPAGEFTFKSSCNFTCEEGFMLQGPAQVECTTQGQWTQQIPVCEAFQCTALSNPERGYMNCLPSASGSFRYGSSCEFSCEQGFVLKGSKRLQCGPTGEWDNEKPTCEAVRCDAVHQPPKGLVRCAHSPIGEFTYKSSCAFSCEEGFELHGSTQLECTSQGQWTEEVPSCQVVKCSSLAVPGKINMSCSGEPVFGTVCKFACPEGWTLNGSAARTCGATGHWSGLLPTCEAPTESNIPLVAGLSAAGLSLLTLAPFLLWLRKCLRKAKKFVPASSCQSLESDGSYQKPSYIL

As for `O=[N+]([O-])c1cc(S(=O)(=O)Nc2ccccc2)ccc1Nc1ccccc1`, the AC50 (commonly the concentration giving half of the maximal activity seen) was 27.7 µM (active) and 29 µM (active) in [1]; 31 µM (active) and 31.3 µM (active) in assay [2]; 30.9 µM (active) and 36.7 µM (active) in assay [3]; 26.6 µM (active) and 25.4 µM (active) in assay [4]; 30.2 µM (active) and 32.4 µM (active) in assay [5]; 34.6 µM (active) in [6]. The AC50 was 31 µM (active) and 32.2 µM (active) in assay [7]; 32.6 µM (active) and 30.4 µM (active) in assay [8]; 25.3 µM (active) and 23.6 µM (active) in [9]; 31.5 µM (active) and 29.5 µM (active) in [10]; 32.8 µM (active) and 32.9 µM (active) in [11]; 31.1 µM (active) and 28.7 µM (active) in assay [12]. The concentration at half-maximal activity (AC50) is 13.6 µM (active) and 12.6 µM (active) in assay [13]; 25 µM (active) and 26 µM (active) with CD38, CD38 (gene 952); 28.5 µM (active) and 28.6 µM (active) in assay [14]; 12.1 µM (active) and 19.5 µM (active) in [15]; 34.1 µM (active) and 35.3 µM (active) in assay [16]; 20 µM (active) and 14.4 µM (active) in assay [17]. Also, the AC50 in assay [18] was 29.3 µM (active) and 31.8 µM (active); in assay [19], 27.4 µM (active) and 24 µM (active).

Regarding `COc1cc(CNC(=O)CCCC/C=C/C(C)C)ccc1O`, the result in assay [1], in assay [2], in [3], in [4], in assay [5] and in [6] was inactive. The outcome in assay [7], in assay [8], in assay [9], in assay [10], in [11] and in [12] was inactive. The outcome is “inactive” in assay [13]; “inactive” with CD38, CD38 (gene 952); “inactive” in assay [14]; “inactive” in assay [15]; “inactive” in assay [16]; “inactive” in assay [17]. For the same compound, the outcome in assay [18] was inactive. For the same compound, the concentration at half-maximal activity (AC50) in assay [19] was 8.32 µM (active) and 8.05 µM (active).

For the compound `COc1ccccc1Oc1c(NS(=O)(=O)c2ccc(C(C)(C)C)cc2)nc(-c2ncccn2)nc1OCCO`, the result in assay [1], in assay [2], in [3], in [4], in [5] and in [6] was inactive. For the same compound, the outcome in assay [7], in [8], in assay [9], in assay [10], in [11] and in assay [12] was inactive. The outcome in [13] is “inactive”; with CD38, CD38 (gene 952), “inactive”; in [14] it was “inactive”; in assay [15] it was “inactive”; in assay [16], “inactive”; in assay [17], “inactive”. Further, the outcome in assay [18] and in [19] was inactive.
